# Laboratory results: PubChem BioAssay AID1347426 (Functional Genomics Laboratory (NCATS/FGL), 2020)
# About 1,400 (4.5%) of roughly 31,000 sequences were called active. Many of the other results were omitted from the sample, so actives are more common in it than they were. Unmarked numbers belong to inactive results.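 The calls were made as follows: active = median seed-adjusted z-score above 1 or below -1; inactive = the rest.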
# Assay: Novel Modifiers of Survival Motor Neuron (SMN) Protein: Gene Identification via Genome-wide siRNA Screen;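 also: luminescence tracks full-length SMN protein made from the SMN2 reporter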
# Settings: HEK293T SMN2-luciferase reporter, siRNA knockdown, 72 h; actives lie on both sides
# Outline: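 siRNA screen, 10418 genes ×3 siRNAs; 1 pmol/well, lipid reverse transfection into HEK293T SMN2-luc reporter line. 72 h, 37 °C, 5% CO2; ONE-Glo readout. Data: neg-ctrl normalized, log10, MAD; hit = MAD >1.0 or < -1.0.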
row,Sequence,median seed-adjusted z-score
1,GGUAGUCUAUCACUUCGAATT against TRIM37,-0.108
2,GCUUUCAUCGGCUCCAUAATT against CARM1,0.317
3,AGAUUGUAGUUGUGGAUCATT against CDH15,0
4,GCUCGGCAUCUGUUGGUUATT against SIRT3,-0.341
5,CCUUGUUUAUCAUAAGGGATT against ZNF613,-0.189
6,GCUGAUCUAUCACAAACCATT against SERPINA2,0.285
7,CUAACGAAGAUUCACCCAATT against ASPN,-0.0432
8,CGUCCAUGUUUAUCUACAATT against ENTPD2,0.0319
9,GAAUGCAUGUGAUCACCUATT against SF3B14,-1.26 (active)
10,GAUCCUAUCGUAGACAUGATT against ZNF440,0.208
11,GGCUUGAAGUAUGGAAAAATT against QRICH1,-1.04 (active)
12,GUUCCUUAUUGUUAAGGUATT against PCDHB10,-0.09
13,GGUGAUUCAAGAUGCCCAATT against PXMP2,-0.444
14,CAAUCACUGUGGAAUAUCATT against INPPL1,0.199
15,GCAGGAUGCUGUCAACAUATT against PSMD4,1.46 (active)
16,UCCAGCAAGUGGCCAAGAATT against DUPD1,-0.406
17,GUAUACUCCAGAACAAGUATT against ALDOB,-1.34 (active)
18,CUAUGUGAUUGAUCAAGGATT against PRKAR1A,0.428
19,GCAGAGAUUUCCAAGAAAATT against GPR32,-1.2 (active)
20,GGAGGUAUCUAACAAGAUUTT against LPO,0.201
21,GCUUGACUUCAAAACUAAATT against SERPIND1,0.133
22,CAGGUACAGCGCAUCGUUATT against EDC4,0
23,GCAAGAGAAUUAAACUGCATT against RAB8A,-0.0436

row,Sequence,median seed-adjusted z-score
1,CGUUUCAGUCGUUUCAAAATT against POLR2D,-3.79 (active)
2,GGAUCGAUAUCAAGAUAUUTT against AVEN,0.184
3,CAGAUGACUUCAGAACCAATT against KRT33B,0.04
4,CGAUAUGGAAAAUCCCUAUTT against ANXA10,0.0445
5,CAACAGCGAUUGGAAUGGATT against UGDH,0.674
6,CUCUACCAACAAUCACAAATT against NPTN,0.133
7,GCCUAUUCCUUCAAGUAUUTT against SUPT6H,-2.54 (active)
8,GCUUUGGAAGGGUUUGAUATT against DCT,-0.184
9,CUGCCUUGAUGACACCAGATT against TRIM16,0.345
10,GCAAGACCUAAGCAAACUATT against BXDC1,0.173
11,GGGUUGCUAGAAAAUCGUATT against USP37,0.0907
12,CACUCAGCGUGGACCAUUUTT against HCN3,0.301
13,AGUCUGUUGGUGCACAAAATT against MDM2,0.258
14,UGAGCAGUGAGAACCCAUATT against PEAR1,0.071
15,GGACAACGAUAACCGAUCATT against CA1,0.262
16,GCAGCGAGUCAGUAACUUUTT against SUPT4H1,-1.01 (active)
17,CACCAGAUCUACCAGUUCATT against ADM,0.65
18,CUACGUCUCGGGUCCAGAUTT against HOXA11,-0.222
19,CCAGAAAGCUUCAUCCACATT against MC1R,-0.64
20,GCAGUACACGAGAAAGUCATT against 1-Sep,0.0103
21,GCUCCACAGCAUAUGCUCATT against NFIL3,0.4
22,ACCUCUACGUGGUCAGCUATT against DPP9,-0.224
23,ACGAGUACAUCAACGAGUATT against ABCA2,-1.18 (active)

row,Sequence,median seed-adjusted z-score
1,CGAAGGCCUUGUGAACAGATT against FOSL1,-0.431
2,CAAGCCUGAUUUCCACCUATT against DTD1,-1.58 (active)
3,CCUGGAAACUACAAGCCCATT against SIRT3,-0.341
4,CCUAUUCCCGAAGCCGUUATT against PLAUR,-0.118
5,GCACUCCCAAGAUUGAUAATT against RBPJ,-0.452
6,ACUGUGAAAUUGGACCAAUTT against RABIF,0
7,CCGUCAUGGUUGAUGGAGATT against SEMA4D,0.309
8,CGUCUAUGCCUAUAAAAUATT against ADORA3,0
9,AGAUCUCGUGGUUCUGGAATT against RPUSD1,0.327
10,CAGCUGAUGCGGACCAAGATT against RASSF4,0.29
11,GCAUUGUCUCUCUUAUGUUTT against SYVN1,-1.41 (active)
12,AGCACGAGCUAGUCCCUGATT against POLR2E,-1.25 (active)
13,CGGAGACCGUACGAAAGUATT against A2M,-1.96 (active)
14,CCGUCGAAUUUGAAGGUGATT against SULF1,-0.128
15,GCAUAACUUGAAUAGUACATT against AKAP11,-0.0405
16,CCAUAACGGUGGAUGAGUATT against MPPED2,0.418
17,GCAUCUACGAGUUCAUCAUTT against FOXG1,0.749
18,CUCAAGAACUGUCAAGUAATT against GSK3B,-0.952
19,GACUAAUGGAUGAAGCUAATT against PBK,-0.311
20,GGACCUCAAAGUUGUCUAUTT against AP1S1,-1.04 (active)
21,CAUUGACCACUACAAGUAATT against ITFG1,-0.417
22,GCAUCGUGGGCAUAGCGUATT against PCSK6,0
23,UGAAAUGGAUGAAAACCUATT against SNAP25,0
